# According to the supplement of paper PMC10849652:
# About 8,800 targets were measured; listed, in parts, are those with a hit and a random draw of the rest. About 0.5% of all pairs of compound and target were hits. Unmarked numbers belong to inactive results.
# Assays:
# Test in all cases: log2 fold change, soluble protein after heating vs DMSO (PISA); higher = thermal stabilisation; K562 lysate, 10 uM; active = over 0.2 and 3.5 SD of the protein, either way, in both replicates (recomputed)
# [1] = compound: NCC(=O)Nc1ccc(-n2nc(C(F)(F)F)cc2-c2ccc3c(ccc4ccccc43)c2)cc1
# Outline: (§1)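 Values give the log-two fold change in thermal stability against solvent controls, from duplicates. Crude K562 extract at 1 mg/mL protein, made by dounce homogenisation in PBS pH 7.4 with 1 mM MgCl2, was treated with 10 μM compound for 30 min. After 3 min heating across 48°C-58°C, aliquots were pooled, adjusted to 0.5% NP-40 at 4°C and centrifuged at 21,000xg for 90 min. The supernatant was measured by TMTpro 16plex LC-MS/MS with channel sums equalised.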
# [2] = compound: O=C(CCCCCCC(=O)Nc1ccccc1)NO [vorinostat]
# Outline: as §1
# [3] = compound: O=C(O)c1ccc2c(c1)nc(Nc1cccc(Cl)c1)c1ccncc12 [silmitasertib]
# Outline: as §1
# [4] = compound: O=C1NC(=O)C(c2cnc3ccccn23)=C1c1cn2c3c(cc(F)cc13)CN(C(=O)N1CCCCC1)CC2
# Outline: as §1
# [5] = compound: c1cn2cc(-c3ccc4cn[nH]c4c3)nc(Nc3ccc(N4CCOCC4)cc3)c2n1 [entospletinib]
# Outline: as §1
# Chain of UniProt Q9UNP9 (Q9UNP9 whole entry, looked up): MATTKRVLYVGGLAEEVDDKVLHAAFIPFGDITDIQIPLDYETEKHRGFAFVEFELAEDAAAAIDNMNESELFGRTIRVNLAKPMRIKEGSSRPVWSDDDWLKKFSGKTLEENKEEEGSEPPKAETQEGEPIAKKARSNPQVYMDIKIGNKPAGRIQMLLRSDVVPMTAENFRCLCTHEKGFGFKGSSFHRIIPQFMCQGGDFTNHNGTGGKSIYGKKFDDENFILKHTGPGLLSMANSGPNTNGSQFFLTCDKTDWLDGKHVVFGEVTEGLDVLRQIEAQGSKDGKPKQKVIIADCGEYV
# Chain of UniProt O94913 (O94913 whole entry, looked up): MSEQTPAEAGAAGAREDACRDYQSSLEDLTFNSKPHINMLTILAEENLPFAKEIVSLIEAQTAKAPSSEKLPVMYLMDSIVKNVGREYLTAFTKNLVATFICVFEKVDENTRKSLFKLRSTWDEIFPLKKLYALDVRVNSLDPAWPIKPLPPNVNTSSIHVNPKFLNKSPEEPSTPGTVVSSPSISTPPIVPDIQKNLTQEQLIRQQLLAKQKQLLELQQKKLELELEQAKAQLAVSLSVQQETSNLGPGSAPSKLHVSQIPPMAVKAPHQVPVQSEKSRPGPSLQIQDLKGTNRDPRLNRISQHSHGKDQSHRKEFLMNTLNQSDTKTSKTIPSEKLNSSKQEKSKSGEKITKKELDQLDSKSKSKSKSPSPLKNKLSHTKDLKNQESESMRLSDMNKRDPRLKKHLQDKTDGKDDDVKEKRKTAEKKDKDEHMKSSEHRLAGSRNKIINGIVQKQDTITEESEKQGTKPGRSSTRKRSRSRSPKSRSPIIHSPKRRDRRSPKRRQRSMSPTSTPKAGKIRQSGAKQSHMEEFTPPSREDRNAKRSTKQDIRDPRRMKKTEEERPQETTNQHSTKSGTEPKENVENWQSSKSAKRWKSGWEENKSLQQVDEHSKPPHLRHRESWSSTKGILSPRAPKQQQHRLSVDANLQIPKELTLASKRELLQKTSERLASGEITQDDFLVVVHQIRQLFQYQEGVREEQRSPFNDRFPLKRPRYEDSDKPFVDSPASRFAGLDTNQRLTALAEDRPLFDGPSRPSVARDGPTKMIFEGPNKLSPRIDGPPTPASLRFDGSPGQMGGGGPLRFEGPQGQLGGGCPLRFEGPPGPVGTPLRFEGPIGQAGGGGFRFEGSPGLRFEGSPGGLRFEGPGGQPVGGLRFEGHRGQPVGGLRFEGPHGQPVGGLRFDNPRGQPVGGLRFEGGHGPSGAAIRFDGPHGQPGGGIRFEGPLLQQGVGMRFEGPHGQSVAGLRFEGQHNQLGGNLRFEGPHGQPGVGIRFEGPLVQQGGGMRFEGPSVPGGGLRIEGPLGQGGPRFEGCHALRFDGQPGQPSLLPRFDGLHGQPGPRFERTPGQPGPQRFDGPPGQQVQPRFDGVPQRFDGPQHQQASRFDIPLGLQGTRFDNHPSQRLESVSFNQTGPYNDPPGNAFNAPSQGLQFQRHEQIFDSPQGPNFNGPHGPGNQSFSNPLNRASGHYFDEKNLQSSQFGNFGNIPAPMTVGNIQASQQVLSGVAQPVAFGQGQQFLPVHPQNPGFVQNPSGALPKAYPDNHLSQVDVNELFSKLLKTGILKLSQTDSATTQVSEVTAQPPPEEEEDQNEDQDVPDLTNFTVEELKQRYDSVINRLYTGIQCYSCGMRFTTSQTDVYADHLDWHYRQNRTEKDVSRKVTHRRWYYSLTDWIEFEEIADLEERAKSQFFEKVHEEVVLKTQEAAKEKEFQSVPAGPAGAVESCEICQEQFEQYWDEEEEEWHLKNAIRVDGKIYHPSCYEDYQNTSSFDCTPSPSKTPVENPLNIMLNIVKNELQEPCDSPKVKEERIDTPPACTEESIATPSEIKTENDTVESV
# Chain of UniProt Q05655 (Q05655 whole entry, looked up): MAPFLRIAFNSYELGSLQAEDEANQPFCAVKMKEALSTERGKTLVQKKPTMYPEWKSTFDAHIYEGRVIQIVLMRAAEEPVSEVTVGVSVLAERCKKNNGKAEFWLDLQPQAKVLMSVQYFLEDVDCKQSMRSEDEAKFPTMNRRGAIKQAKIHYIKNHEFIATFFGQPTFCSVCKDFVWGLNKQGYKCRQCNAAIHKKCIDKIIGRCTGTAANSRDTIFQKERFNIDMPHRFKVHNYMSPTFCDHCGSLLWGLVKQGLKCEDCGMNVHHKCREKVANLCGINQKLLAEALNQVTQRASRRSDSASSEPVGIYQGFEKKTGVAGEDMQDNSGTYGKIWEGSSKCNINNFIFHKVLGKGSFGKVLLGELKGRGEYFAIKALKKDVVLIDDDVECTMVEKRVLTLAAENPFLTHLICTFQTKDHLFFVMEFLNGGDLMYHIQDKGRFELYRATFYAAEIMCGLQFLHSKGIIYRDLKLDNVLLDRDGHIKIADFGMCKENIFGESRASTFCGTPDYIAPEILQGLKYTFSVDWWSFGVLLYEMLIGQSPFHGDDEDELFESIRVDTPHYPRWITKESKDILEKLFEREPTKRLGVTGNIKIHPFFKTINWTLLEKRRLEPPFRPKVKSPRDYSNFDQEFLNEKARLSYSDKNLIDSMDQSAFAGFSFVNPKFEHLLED
# Chain of UniProt P49643 (P49643 whole entry, looked up): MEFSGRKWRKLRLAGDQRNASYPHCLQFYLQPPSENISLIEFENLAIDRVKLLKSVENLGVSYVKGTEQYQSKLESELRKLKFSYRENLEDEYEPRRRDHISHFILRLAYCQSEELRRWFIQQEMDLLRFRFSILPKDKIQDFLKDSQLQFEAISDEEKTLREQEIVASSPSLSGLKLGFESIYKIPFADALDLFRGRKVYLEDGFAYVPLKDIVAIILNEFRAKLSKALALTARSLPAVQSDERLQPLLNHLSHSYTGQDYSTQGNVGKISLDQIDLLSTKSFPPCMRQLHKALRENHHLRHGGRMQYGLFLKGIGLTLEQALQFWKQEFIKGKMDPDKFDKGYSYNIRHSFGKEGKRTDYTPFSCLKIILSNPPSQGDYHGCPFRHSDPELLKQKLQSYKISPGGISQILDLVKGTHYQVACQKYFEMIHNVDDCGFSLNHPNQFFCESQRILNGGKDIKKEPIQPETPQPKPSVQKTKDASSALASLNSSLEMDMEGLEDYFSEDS
Target,log2 fold change [1],log2 fold change [2],log2 fold change [3],log2 fold change [4],log2 fold change [5]
PRIM2 (UniProt P49643),-0.008,-0.296 (active),0.09,0,0.003
PCF11 (UniProt O94913),0.043,-0.339 (active),-0.023,-0.001,0.016
PRRC2A (UniProt P48634),0.012,0.108,-0.026,-0.018,-0.003
PPIE (UniProt Q9UNP9),0.024,0.096,0.035,-0.045,-0.036
PRKCD (UniProt Q05655),0.008,-0.075,-0.006,-0.005,0.019
